Drawing on PubChem BioAssay AID1578 (Sanford-Burnham Center for Chemical Genomics, 2009), this text covers inhibition for 60 compounds.

Out of some 290,000 compounds screened, about 3,000 (1%) were called active. Cut-off read from the data, not from the text of the source: active = inhibition mostly above about 36% (no sharp cut-off); inactive = mostly below about 34%. What follows is part of a selection rich in actives, with near analogues and random picks from the rest.

A short description of the experiment: inhibition of NOD1-driven NF-kB reporter – cell-based, luminescence, uHTS, primary screen (AID 1578).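 Note: HEK-293T reporter cells stimulated with the NOD1 agonist gamma-tri-DAP.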 To be noted: NOD1-driven NF-kB luciferase reporter cells, at 4 µM, stronger effect = higher value. For orientation: A reporter such as luciferase makes a cellular process visible.
Broadly, the inhibition is the change of the read-out against control, counted positive when it falls. As for `C=CCn1c(O)c(CN2CCCCC2)c(C)c(C#N)c1=O`, the inhibition is -25.8% (inactive).

Consider `O=C(CCNS(=O)(=O)c1ccccc1)N1CCOCC1`, for which the inhibition is -19.5% (inactive).

For the compound `Oc1c(Br)cc(/C=N/NC(=S)NCc2ccco2)cc1Br`, the inhibition is 15% (inactive).

For `O=S(=O)(Cc1ncc(C(F)(F)F)cc1Cl)c1ccccc1`, the inhibition is 18% (inactive).

As for `NC(=O)C(C(=O)/C=C/c1ccc(Cl)cc1)=C1SCCS1`, the inhibition is 60.5% (active).

As to `COC(=O)c1nn(-c2ccc3c(c2)OCO3)cc1O`, the inhibition was -11.8% (inactive).

As for `CCN(CC(=O)Nc1ccccc1Br)C1CCCCC1`, the inhibition is -38.4% (inactive).

Take `COCCNC(=O)c1cc(Sc2nnc(C)s2)nc2ccccc12`: the inhibition was -10.4% (inactive).

Regarding `COc1ccc(N(C(=O)Cn2nnc(-c3ccc(F)cc3)n2)C(C)C(=O)NC2CCCC2)cc1` (stereo not given), the inhibition was -22.6% (inactive).

As to `O=C1c2ccccc2C2=Nc3ccccc3SC(c3ccccc3F)C12` (stereo not given), the inhibition was 36.8% (inactive).

As to `CC(Sc1n[nH]c(N)n1)C(=O)NC1CCCCC1C` (stereo not given), the inhibition is -7.3% (inactive).

In the case of `O=C(Nc1ccc(S(=O)(=O)N2CCCCC2)cc1)c1ccncc1`, the inhibition is 9.7% (inactive).

For `Cc1cc(-c2ccc(C)c(S(=O)(=O)N3CC(=O)Nc4ccccc43)c2)on1`, the inhibition was -2.5% (inactive).

Take `Cc1csc(CNC(=O)c2ccc(OC3CCN(CCc4ccccc4)CC3)cc2)n1`: the inhibition was -16.3% (inactive).

For `O=C(NCc1ccccc1)C1=C[C@H](c2csc3ccccc23)C[C@H](OCc2ccc(CO)cc2)O1`, the inhibition was -5.8% (inactive).

Turning to `Cc1ccsc1/C=N/NC(=O)c1cc(-c2ccncc2)nc2ccccc12`, the inhibition is 69.5% (active).

For the compound `CCn1cc(C(=O)NCc2ccc3c(c2)OCO3)c(=O)c2cc(F)c(N3CCN(C(=O)c4ccco4)CC3)cc21`, the inhibition was 82.7% (active).

As for `COc1ccc(-c2cn[nH]c2-c2ccc(OCc3ccc([N+](=O)[O-])cc3)cc2O)cc1OC`, the inhibition was 34.4% (inactive).

In the case of `COC1c2ccccc2C(=O)N1CCc1ccc(Cl)cc1` (stereo not given), the inhibition is -31.1% (inactive).

For `CCn1c(SCC(=O)N/N=C/c2ccccc2OCC(=O)O)nnc1-c1ccc(C)cc1`, the inhibition was 2.1% (inactive).

Regarding `Cc1[nH]nc(SCC(=O)Nc2cccc(O)c2)c1[N+](=O)[O-]`, the inhibition is -37.4% (inactive).

On to `Cc1ccc2c(Cl)cc(Cl)c(OCC(=O)N(C(C)C)C(C)C)c2n1`, for which the inhibition is -3.8% (inactive).

For the compound `COc1cc(/C=N/NS(=O)(=O)c2ccc(C)cc2)ccc1OCc1ccc(C(=O)O)cc1`, the inhibition was 18.4% (inactive).

Consider `Cc1cc(OCC(=O)NCCN2CCOCC2)cc(C)c1Cl`, for which the inhibition was 84.9% (active).

As to `COCCn1c(C)cc(C(=O)COC(=O)c2ccc[nH]c2=O)c1C`, the inhibition was 50.7% (inactive).

Take `COc1ccc(C(CCN(Cc2ccc(OC)c(OC)c2)C(C)=O)C(C)C)cc1` (stereo not given): the inhibition was -0.7% (inactive).

Turning to `O=C(Nc1nncs1)C1COc2ccccc2O1` (stereo not given), the inhibition is -18.9% (inactive).

As to `COc1ccc(CCNC(=O)C2CCN(S(=O)(=O)c3ccc(OC)cc3)CC2)cc1`, the inhibition was 17.9% (inactive).

For the compound `Nc1c(-c2ccccc2)c(CSc2nc3ccccc3[nH]2)nn1-c1cccc(Cl)c1`, the inhibition is 79.7% (active).

Consider `CCCCCCS(=O)Cc1ccccc1` (stereo not given), for which the inhibition is -9.9% (inactive).

Regarding `CNc1ccc(/C=C2\COc3ccccc3C2=O)cc1[N+](=O)[O-]`, the inhibition is -7.1% (inactive).

As to `Cc1c(C(=O)N2CCCCC2)nn(-c2ccc(Cl)cc2)c(=O)c1C#N`, the inhibition was -10.3% (inactive).

Regarding `Cc1ccc2nnnc(-c3ccccc3)c2c1`, the inhibition was -32.7% (inactive).

Take `NCC(=O)c1cccc2ccc[n+]([O-])c12`: the inhibition is -2.6% (inactive).

Consider `O=C(c1ccc(Cl)cc1)N1CCCCC(Sc2nnc(-c3ccc4c(c3)OCO4)o2)C1=O` (stereo not given), for which the inhibition is 57.8% (active).

For the compound `CCOP(=O)(OCC)C(NC(=O)Nc1ccccc1)c1ccccc1` (stereo not given), the inhibition is -11.6% (inactive).

With `C=C(C)COc1ccc(-c2[nH]ncc2-c2ccc(Br)cc2)c(O)c1`, the inhibition is -22.6% (inactive).

In the case of `N#Cc1nc(Cc2ccccc2)oc1NCc1cccnc1`, the inhibition was -33.9% (inactive).

For the compound `COc1ccc(N2CC(C(=O)Nc3ccccc3C(=O)NC3CC3)CC2=O)cc1` (stereo not given), the inhibition is -5.8% (inactive).

`COCCNC(=S)NNC(=O)CSCc1ccc(Cl)cc1Cl`: the inhibition is -40.2% (inactive).

Turning to `CCOc1ccc(S(=O)(=O)N(CC)CC(=O)N2CCOCC2)cc1C`, the inhibition was -22.7% (inactive).

With `COC(=O)c1cn(NC(=O)c2cnccn2)c(=O)c2ccccc12`, the inhibition is 3% (inactive).

Take `COCCNC(=O)/C(C#N)=C/c1nc(N(C)C)n(-c2ccc(F)cc2)c1Cl`: the inhibition was -7.8% (inactive).

As to `C=C1CCC[C@]2(C)C[C@H]3OC(=O)C(CN(Cc4ccc(OC)c(OC)c4)CC(C)O)[C@H]3CC12` (stereo not given in full), the inhibition was 33.5% (active).

On to `CC(=O)/C(N=Nc1cccc(C(F)(F)F)c1)=C(\C)O`, for which the inhibition was -26.4% (inactive).

Take `O=C(Nc1nncs1)c1cccc(S(=O)(=O)N2CCc3ccccc32)c1`: the inhibition was -12.7% (inactive).

Turning to `Cc1ccc(CCNS(=O)(=O)c2ccc3c(c2)NC(=O)CCS3)cc1`, the inhibition is -8.7% (inactive).

Consider `O=C(N/N=C/c1ccc(O)cc1)c1ccc(NC(=O)c2ccccc2Br)cc1`, for which the inhibition was -3.3% (inactive).

For the compound `CCCCCCn1ccc(=N)cc1`, the inhibition is 41.6% (inactive).

Consider `COc1ccc([N+](=O)[O-])c(S(=O)(=O)c2ccc(Cl)cc2)n1`, for which the inhibition was 79.2% (active).

Consider `COC(=O)c1ccc2c(=O)n(Cc3ccco3)c(SCC(=O)Nc3cc(C)on3)nc2c1`, for which the inhibition was -44.8% (inactive).

With `Cc1nc2cc(-c3ccccc3)sc2c(=O)n1N`, the inhibition is 95.4% (active).

Take `CCC(C)[C@H](NC(=O)Nc1ccccc1F)C(=O)O` (stereo not given in full): the inhibition is -12.6% (inactive).

`CC(Cc1ccccc1)C(=O)NCc1ccncc1` (stereo not given): the inhibition is -26.7% (inactive).

With `NS(=O)(=O)c1cccc(NC(=O)CSc2nn(-c3ccccc3)c(=S)s2)c1`, the inhibition was 39.5% (inactive).

On to `COc1ccc(/C(C)=N/NC(=O)c2nnn(-c3nonc3N)c2CN(C)c2ccccc2)cc1`, for which the inhibition was -7.2% (inactive).

Consider `COc1cc(NC(=O)CN(c2ccc(C)cc2)S(=O)(=O)c2c(C)noc2C)cc(OC)c1`, for which the inhibition was -34.4% (inactive).

With `COc1cc(/C=C2/SC(=O)NC2=O)ccc1OCc1ccccc1`, the inhibition was -38.4% (inactive).

As for `COCCn1c(C)cc(/C=C2/NC(=O)N(c3ccc(Cl)cc3)C2=O)c1C`, the inhibition is -49.9% (inactive).

`CCN(CC)S(=O)(=O)c1ccc(N2CCCC2)c(NS(=O)(=O)c2ccccc2)c1`: the inhibition was 4.1% (inactive).
